Screening results from PubChem BioAssay.
ROC1-CUL1 inh: inhibitors of human ROC1-CUL1 ubiquitin ligase activity | E3 ubiquitin-protein ligase RBX1 (Homo sapiens) + Cullin-1 (Homo sapiens), P62877+Q13616 | in vitro K48 di-Ub FRET, acceptor:donor ratio, 45 min | inhibition, % at 10 µM | 140,000 compounds, 0.6% hits; in the data active means inhibition above about 25%
Target sequence (P62877 whole entry, looked up): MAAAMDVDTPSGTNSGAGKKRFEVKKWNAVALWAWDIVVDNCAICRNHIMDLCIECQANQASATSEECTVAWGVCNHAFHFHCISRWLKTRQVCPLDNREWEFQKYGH
Target sequence (Q13616 whole entry, looked up): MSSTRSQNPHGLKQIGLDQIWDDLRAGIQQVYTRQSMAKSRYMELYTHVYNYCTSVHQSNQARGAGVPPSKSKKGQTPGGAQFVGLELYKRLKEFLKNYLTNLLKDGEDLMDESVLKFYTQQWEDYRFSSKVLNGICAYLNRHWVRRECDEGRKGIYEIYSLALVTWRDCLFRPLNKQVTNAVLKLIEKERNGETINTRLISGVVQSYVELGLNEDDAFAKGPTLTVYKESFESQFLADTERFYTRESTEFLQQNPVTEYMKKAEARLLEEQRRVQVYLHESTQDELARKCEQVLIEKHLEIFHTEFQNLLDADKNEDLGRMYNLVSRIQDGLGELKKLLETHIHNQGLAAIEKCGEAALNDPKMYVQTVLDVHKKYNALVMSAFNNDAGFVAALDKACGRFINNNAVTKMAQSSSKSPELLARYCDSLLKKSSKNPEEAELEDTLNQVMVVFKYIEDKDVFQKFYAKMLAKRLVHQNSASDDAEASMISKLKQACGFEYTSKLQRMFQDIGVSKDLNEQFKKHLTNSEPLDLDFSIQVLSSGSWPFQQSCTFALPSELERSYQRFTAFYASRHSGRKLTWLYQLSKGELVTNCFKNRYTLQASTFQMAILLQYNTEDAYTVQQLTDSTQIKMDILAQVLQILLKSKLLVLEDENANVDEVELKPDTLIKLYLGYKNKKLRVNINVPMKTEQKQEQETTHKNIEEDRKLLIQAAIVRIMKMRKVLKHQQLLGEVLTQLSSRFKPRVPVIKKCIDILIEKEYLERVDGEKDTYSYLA
A number is an active result; n = inactive. The sample as a whole holds a higher share of hits than the screen did.

SMILES	ROC1-CUL1 inh
CC(=O)n1c(=O)c2cc3ccccc3cc2c(=O)n1C(C)=O	n
CCc1ccc(N2NC(=O)/C(=C/c3ccc(-c4ccc(S(=O)(=O)Nc5nccs5)cc4)o3)C2=O)cc1	93.3
COc1cc(S(=O)(=O)NC(C)(C)C)ccc1Cl	n
C=CCN(CC=C)c1ccc(-c2nc(-c3cccc(OC)c3OC)no2)cn1	n
O=C1NN(c2ccc(F)c(Cl)c2)C(=O)/C1=C/c1ccc(-c2ccc(Cl)cc2)o1	n
CC(C)(C)NC(=O)Cc1ccccc1Cl	n
CCCCOc1cc(C2c3c(n[nH]c3-c3ccccc3)OC(=N)C2C#N)ccc1OC (stereo not given)	n
Cc1cnc(CNC(=O)C2(N3C[C@@H](C)O[C@@H](C)C3)Cc3ccccc3C2)cn1	n
Cc1ccc2c(c1)C1(C)C=CC(=O)CC1O2 (stereo not given)	n
Cc1cccc(C)c1Oc1ncccc1CNC(=O)c1cn[nH]c1C	n
CCOc1ccc(N2C(=O)/C(=C/c3cccn3C)C(=O)NC2=S)cc1	n
CCOc1ccc(-c2c(C)nn3c(-c4ccccc4)c(C(=O)NCCOC)cnc23)cc1OCC	n
CCOc1ccc(C(=O)N2CCN(Cc3ccco3)CC2)cc1	n
c1ccc2oc(Sc3nc4ccccc4o3)nc2c1	n
O=C(ON=C1c2ccccc2-c2ccccc21)c1ccccc1Cl	n
COc1c(I)cc(I)cc1/C=C1\C(=O)NN(c2ccc(Cl)c(Cl)c2)C1=O	89
Nn1c(=S)[nH]nc(/C=C/c2ccco2)c1=O	96
COc1ccc(/C=C2\C(=O)NN(c3ccc(Br)cc3)C2=O)cc1Br	n
Cc1ccc(Oc2ncccc2CNC2CCOCC2)c(F)c1F	n
COc1cccc(C(=O)N2CCCC(CO)(CCc3ccccc3)C2)c1 (stereo not given)	n
CC(C)CCCC(C)C1CCC2C3C(=O)C4CC(=O)CCC4(C)C3CCC12C (stereo not given)	n
CCCCOc1ccc(C(=O)C2C(=O)C(=O)N(CCOC)C2c2ccc(CC)cc2)cc1C (stereo not given)	40.6
Cc1cc(/C=C2\C(=O)NC(=S)N(c3ccc(Cl)cc3)C2=O)c(C)n1-c1ccc(Cl)cc1	n
CCOC(=O)C1=C(c2ccccc2)N=c2s/c(=C\c3ccc(N(CC)CC)cc3O)c(=O)n2C1c1ccc(SC)cc1 (stereo not given)	47.2
CCOC(=O)C1=C(C)OC(=N)C(C#N)C1c1ccc(OCc2ccccc2)c(OCC)c1 (stereo not given)	n
SMILES	ROC1-CUL1 inh
COc1cc(/C=C/c2nn(-c3ccc(Br)cc3)c3c(=O)ccccc23)cc(OC)c1OC	n
COc1cc(C)c(CC2=NC(=S)N(c3ccc(Cl)cc3)C2=O)cc1C(C)C	n
CC(C)(C)N=C1c2ccccc2OC(=O)C1[N+](=O)[O-] (stereo not given)	n
O=C1C(Cc2cc(Br)cc(Br)c2O)=NC(=S)N1c1ccc(Cl)cc1	99.9
N#CC1C(=N)Oc2n[nH]c(-c3ccc(-c4ccccc4)cc3)c2C1c1ccccn1 (stereo not given)	31
O=C(O)c1ccc(/C=c2/sc3n(c2=O)C(c2cccs2)C2=C(N=3)c3ccccc3CC2)cc1 (stereo not given)	55.8
COc1cnc2c(=O)n(C)c(=O)n(C)c2n1	n
CCOc1cc(/C=C2\C(=O)NN(c3ccccc3)C2=O)cc(Br)c1OCc1c(Cl)cccc1Cl	28
OC(C#CC12CC3CC(CC(C3)C1)C2)c1ccccn1 (stereo not given)	n
COc1cc(CC2=NC(=S)N(C)C2=O)c(Br)cc1OCc1ccc(Cl)cc1	n
O=CN1CCN(c2nc3nonc3nc2N2CCOCC2)CC1	n
CCOC(=O)c1nn(-c2ccccc2C(=O)O)c(N)c1C(N)=S	n
O=C1SC(SCc2ccccc2Cl)=N/C1=C\c1ccc(C(=O)O)cc1	54
COc1ccc(NC2CC(=O)N(c3ccc(N4CCOCC4)cc3)C2=O)cc1 (stereo not given)	n
CCN(CC1CCN(CCc2ccccc2C)CC1)C(=O)c1ccc[n+]([O-])c1	n
Cc1ccc(C(=O)NCc2cccnc2N(C)C)cn1	n
O=C(O)CN1C(=O)/C(=C/c2ccc(F)c(Br)c2)SC1=S	n
O=C(CCC1CCN(C(=O)CCn2cnnn2)CC1)NC1CCN(Cc2ccccc2)C1 (stereo not given)	n
CCOC(=O)C1C(=O)NC(N2CCN(C)CC2)=NC1c1ccccc1OC (stereo not given)	n
Cc1ccc(C(=O)Nc2ccc(Br)c(Cl)c2)cc1	n
COc1ccccc1/C=C/C(=O)C1C=C(Br)C=C(Br)C(=O)C1=O (stereo not given)	27.6
O=C1N(c2ccccc2)C(c2ccccc2)C1(F)F (stereo not given)	n
O=C1Nc2ccc(Br)cc2C1=Cc1nc2ccccc2c(=O)n1Cc1ccccc1	n
CC(c1cc(Cl)ccc1Sc1cc(Cl)ccc1Cl)N1CCN(C)CC1 (stereo not given)	n
Cc1ccc(CCC(=O)N2CCC(Cn3cc(CO)nn3)CC2)cc1C	n
SMILES	ROC1-CUL1 inh
Cc1ccc(S(=O)(=O)c2cn(Cc3ccccc3)c3cc(N4CCCC4)c(F)cc3c2=O)cc1C	n
O=c1/c(=C/c2ccccc2O)sc2n1C(c1cccs1)C1=C(N=2)c2ccccc2CC1 (stereo not given)	n
CSc1nnc(-c2ccccc2N=CC2C(=O)N(c3ccccc3)N=C2C)c(=O)[nH]1 (stereo not given)	n
CSc1ccccc1NC(=O)c1nnn(-c2cc(Cl)ccc2C)c1C	n
Cc1ccc(C)c(OC(=O)c2ccc(=O)oc2)c1	27.6
CC1=NN(c2ccc(F)cc2)C(=O)C1=Cc1c(O)n(-c2ccccc2)c(=S)n(-c2ccccc2)c1=O	n
O=C1NN(c2cccc(F)c2)C(=O)/C1=C/c1ccc(-c2ccc(Cl)cc2)o1	n
CSc1nc2scc(-c3ccc(Cl)cc3)c2c(=O)[nH]1	n
O=C1NN(c2cccc(Br)c2)C(=O)/C1=C\c1ccc(-c2ccc(C(=O)O)cc2)o1	60.2
Cc1ncc2c(c1-c1noc(-c3ccccc3-n3cccn3)n1)CCNC2	n
CCCCC1CN(CCNC(=O)c2ccc(N3CCN(C)CC3)cc2)Cc2ccccc2O1 (stereo not given)	n
COc1ccc(C)cc1NC(=O)CSc1nnc(CNC(=O)c2ccccc2F)n1C	n
CSC1=NC2=NC3=C(C(=O)CC(C)(C)C3)C(c3ccc(Cl)c(Cl)c3)C2C(=O)N1 (stereo not given)	n
C=CCN1C(=O)NC(=O)/C(=C/c2cc(I)cc(I)c2OC)C1=O	n
C=CC[C@@H]1CC=C[C@@H](C)N1C(=O)CCc1nnc(Cc2cc(OC)ccc2OC)o1	n
CC1(C)OC(=O)C(C=NCc2ccccc2)C(=O)O1	n
Cc1cc(C)c2c(=O)[nH]c(SCC(=O)c3ccc(O)c(O)c3)nc2n1	n
COc1cc(OC)c(NC(=O)c2ccccc2C)cc1Cl	n
CCCC1=NN(c2ccccc2)C2Oc3c(OC)cccc3C(c3cn(-c4ccccc4)nc3CCC)C12 (stereo not given)	56
CC1=NN(c2ccccc2)C(=O)/C1=C/c1cccc(OC2CSC2)c1	32
O=C1CSC2(C(=O)Nc3ccccc32)N1c1ccc(Br)cc1 (stereo not given)	n
COc1ccc(/C=N/n2c(C)cc(C)c(C#N)c2=O)c2ccccc12	n
O=C(O)CN1C(=O)/C(=C/c2ccccc2C(F)(F)F)SC1=S	n
CN(C)c1ncc2c(n1)CCCC2NS(=O)(=O)/C=C/c1ccccc1 (stereo not given)	n
O=C(CN1C(=O)S/C(=C\c2cc(Cl)cc(Br)c2O)C1=O)Nc1ccccc1F	25.5
Cc1nc2c(nc1Cl)c(=O)n(C)c(=O)n2C	n
CCN(CC)CCCC(=O)C1(c2ccccc2)CCCC1	n
CCOC(=O)c1cc(-c2ccc(F)cc2)n(CCC(=O)NCCc2ccc(C)cc2)c1C	n
